Screening data (PubChem BioAssay)
A selection: hits, their analogues and other compounds. The true share with any hit is near 2.3%.
CHO-K1 Ca ag: nonselective activator or artifact in parental CHO-K1 cells | hit rate 0.48% among 360,000 | activation, % at 3 µM | Fluo-8 calcium fluorescence; scaled to maximal ATP response, vehicle zero; in the data active = activation above about 15%;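 note: untransfected CHO-K1 host cells lacking M1 receptor as counterscreen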
M1 antag: blocks human M1 muscarinic receptor; P11229; CHO-K1 hM1, Fluo-8 calcium fluorescence, ACh EC80 antagonist; inhibition, % at 3 µM; hit rate 1.3% among 360,000; AID 588852;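 active = percent inhibition above its own plate's cutoff, namely the mean of that plate's compound wells plus 3 SD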;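 note: peak over basal fluorescence ratio during 140 s after agonist addition; 0% = ACh EC80 plus DMSO and 100% = DMSO alone without agonist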
Target sequence (P11229 whole entry, looked up): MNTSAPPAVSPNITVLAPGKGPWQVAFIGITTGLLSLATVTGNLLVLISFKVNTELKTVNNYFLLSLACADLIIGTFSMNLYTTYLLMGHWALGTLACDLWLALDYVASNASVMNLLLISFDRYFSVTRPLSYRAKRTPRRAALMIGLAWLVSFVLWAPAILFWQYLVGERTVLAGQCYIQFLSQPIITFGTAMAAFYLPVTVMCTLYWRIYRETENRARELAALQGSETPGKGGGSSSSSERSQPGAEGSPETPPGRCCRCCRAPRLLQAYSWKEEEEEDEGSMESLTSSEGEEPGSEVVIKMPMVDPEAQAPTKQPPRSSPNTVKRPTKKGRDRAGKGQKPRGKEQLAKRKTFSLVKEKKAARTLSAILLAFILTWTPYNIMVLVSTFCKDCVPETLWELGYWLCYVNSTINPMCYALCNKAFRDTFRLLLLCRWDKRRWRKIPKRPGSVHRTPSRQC
CHO-K1 Ca antag: counter-screen for M1 antagonists: effect in parental CHO-K1 cells; ATP-induced calcium, Fluo-8 fluorescence; inhibition, % at 3 µM; hit rate 0.6% among 360,000; AID 602250;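 active = inhibition above a per-plate cutoff, the plate's mean sample inhibition plus 3 SD, cut at about 24% in these data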;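 note: 0% = DMSO plus EC80 ATP and 100% = DMSO alone without ATP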
M1 PAM parental: counter-screen for M1 PAMs: effect in parental CHO-K1 cells. ATP EC20, Fluo-8 calcium fluorescence; 0% at ATP EC20, 100% at ATP max. activation, % at 3 µM. hit rate 0.02% among 360,000. AID 602247;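 active = activation above the run cutoff, the mean activation of all test compounds plus 3 SD, cut at about 40% in these data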;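 note: peak over basal fluorescence ratio in a 140 s read after ATP addition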
CHRM1 PAM: potentiates human M1 receptor response to acetylcholine | P11229 | AID 588819 | activation, % at 3 µM | hit rate 0.088% among 360,000 | CHO-K1 hM1, Fluo-8 calcium fluorescence, ACh EC20; 0% = ACh EC20, 100% = maximal ACh; in the data active = activation above about 19%, passing the limit was not always enough
M1 ag: agonists of human M1 muscarinic receptor; P11229; CHO-K1 hM1, Fluo-8 calcium fluorescence, agonist mode; 0% DMSO, 100% acetylcholine EC100; activation, % at 3 µM; hit rate 0.33% among 360,000; AID 588814;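 active = activation above the run's mean compound activation plus 3 SD, cut at about 16% in these data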;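 note: peak over basal fluorescence ratio within a 140 s kinetic read after compound addition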
Numbers without * were called inactive.

SMILES | CHO-K1 Ca ag | M1 antag | CHO-K1 Ca antag | M1 PAM parental | CHRM1 PAM | M1 ag
CN(c1ccccc1)S(=O)(=O)c1ccc(C(=O)NCC(c2ccco2)N2CCCCC2)cc1 (stereo not drawn) | 4 | 36* | -18 | 14 | -19 | -6
Cc1cc(C)c(NS(=O)(=O)c2ccc3c(c2)n(C)c(=O)n3C)c(C)c1 | 0 | -11 | -17 | 5 | 2 | -1
CC1CCc2sc(C(=O)N/N=C/c3ccc(O)cc3)cc2C1 (stereo not drawn) | 6 | -11 | -4 | 19 | 7 | -1
CCc1nc2c(OCCOc3ccc(F)cc3)cccn2c1N(C)C(=O)CC(C)C | 0 | -17 | -9 | 15 | 4 | -8
Cc1cn(CCOc2ccc(Cl)cc2)c(=O)[nH]c1=O | 0 | -15 | 7 | -4 | 17 | -2
CN1C(=O)/C(=C/c2ccccc2OCc2ccc(F)cc2)N(C)C1=S | -1 | 100* | -1 | -4 | -23 | -10
CCOc1cc2[nH]c(=O)n(Cc3ccccc3)c(=O)c2cc1OCC | 0 | 9 | 26* | -8 | -1 | -4
O=C(C1CC(c2ccc(F)cc2)=NO1)N1CCCCC1 (stereo not drawn) | 0 | 3 | -12 | 14 | -2 | -3
Cc1ccc(NS(=O)(=O)c2ccc(C(=O)N3CC(C)OC(C)C3)cc2)cc1 (stereo not drawn) | 33* | 11 | 2 | -21 | -6 | 39*
COc1ccc(CN2CCc3c([nH]c4ccccc34)C2)c(OC)c1C | 0 | 7 | 4 | 17 | -5 | -9
COc1ccc(-n2nnnc2C(c2ccccc2)N2CCN(C/C=C/c3ccccc3)CC2)cc1 (stereo not drawn) | -1 | 68* | -16 | -2 | -26 | -9
Nc1ccc(NC(=O)c2ccccc2)c2c1C(=O)c1ccccc1C2=O | 0 | 9 | 26* | -10 | -2 | -4
O=C(COC(=O)Cc1ccc(Cl)cc1)Nc1c(F)cccc1F | 1 | 2 | -11 | 22 | 3 | -4
CCC(C)NC(=O)CCS(=O)(=O)c1ccc(Br)s1 (stereo not drawn) | 0 | 0 | -5 | 3 | 3 | -3
O=C1C(Cl)=C(N2CCCCCC2)C(=O)N1c1ccc(Br)cc1 | 0 | 1 | -10 | -1 | -6 | -9
CSCCC(N=C(NS(=O)(=O)c1ccc(C)cc1)c1ccccc1)C(=O)O (stereo not drawn) | 3 | -11 | -12 | 24 | 6 | -2
CC(=O)c1ccc(S(=O)(=O)NCc2ccc(C(=O)NCC(c3ccccc3)N(C)C)cc2)cc1 (stereo not drawn) | 2 | 25* | -14 | 6 | -30 | -11
CC(C)NS(=O)(=O)c1ccc(OCC(=O)Nc2ccc(F)cc2F)cc1 | 3 | -9 | -19 | 10 | 5 | -4
CCN(CC)CCCNC(=O)/C(=C\c1cccn1C)NC(=O)c1cccs1 | 1 | -8 | -8 | 16 | 7 | -7
COc1ccc(NC(=O)CNC(=O)c2nn(-c3ccc(OC)c(OC)c3)c(=O)c3ccccc23)c(OC)c1 | 7 | 1 | -7 | 1 | 3 | 0
COc1ccc(CN2C(=O)CS/C2=N/N=C/c2cccs2)cc1 | 10 | 36 | 25* | -12 | -12 | 2
COC(=O)c1c(NC(=O)c2cccc(S(=O)(=O)N3CCN(C)CC3)c2)sc(C)c1C | 1 | 1 | -6 | 8 | 4 | -5
Cc1ccc(NC(=O)N2CCC(C(=O)c3ccc(F)cc3)CC2)cc1 | 3 | -2 | -13 | -1 | 5 | -3
COc1ccc(C)cc1NS(=O)(=O)c1ccc2c(c1)N(C)CCO2 | 9 | 7 | 13 | -20 | -4 | 1
Cc1cc([N+](=O)[O-])nn1CC(=O)Nc1cc(F)ccc1F | 16* | -5 | 0 | -3 | 4 | -5
SMILES | CHO-K1 Ca ag | M1 antag | CHO-K1 Ca antag | M1 PAM parental | CHRM1 PAM | M1 ag
Cc1cc(C)cc(NC(=S)NCC2CCCO2)c1 (stereo not drawn) | 0 | 12* | 6 | -3 | -11 | -3
O=C(Nc1cccnc1)c1cc2cc(Br)ccc2o1 | 2 | 60* | -12 | 16 | -4 | -2
COc1ccc(C(C(=O)NCCC(C)C)N(CCN2CCOCC2)C(=O)Cn2nnc3ccccc32)c(OC)c1 (stereo not drawn) | 1 | 4 | -6 | 27 | 11 | -12
COc1ccc(CCN2C(=O)CSC2=Nc2ccc(C(C)C)cc2)cc1OC | 9 | 41* | 13 | -6 | -15 | -2
COc1ccc2c(-c3ccccc3)cc(SCC(=O)NC3CCS(=O)(=O)C3)nc2c1 (stereo not drawn) | 1 | -3 | -6 | 9 | 5 | -4
O=C(O)c1ccc(-n2c(=O)c3ccccc3c3ccccc3c2=O)cc1 | 0 | 11 | 31* | -16 | -12 | -3
COc1ccc(CC(=O)NC(=S)Nc2cccc(CO)c2)cc1 | 13 | -7 | -18 | 23 | 5 | 29*
COc1cccc(CN(C)C(=O)C(CCSC)NS(=O)(=O)c2ccc3c(c2)OCCO3)c1OC (stereo not drawn) | 8 | 30* | -2 | 5 | -11 | 0
CCN1C(=O)CC(C(=O)Nc2ccc(F)cc2)SC1=Nc1ccc2c(c1)OCO2 (stereo not drawn) | 3 | 12 | 10 | 15 | -3 | -1
Cc1c(C)c2ccc(OC(C)C(=O)NCCCN3CCOCC3)c(C)c2oc1=O (stereo not drawn) | 0 | -2 | 2 | -3 | 1 | -2
Cc1ccc2c(c1)c1c(n2CC(O)CN2CCCCC2C)CCCC1 (stereo not drawn) | 1 | 42* | -5 | 16 | -24 | -7
CN(CC(=O)NCc1ccc(F)cc1)CC(=O)Nc1ccc(Cl)c(C(F)(F)F)c1 | 13 | 29 | 9 | -11 | -2 | 16*
COc1ccc(CNS(=O)(=O)c2c(C(=O)N3CCCCCC3)c(C)n(C)c2C)cc1 | 0 | -16 | 26* | 3 | 4 | -1
CCCCNc1c(-c2ccc(OC)c(SC(C)CC)c2)nc2ccc(C)cn12 (stereo not drawn) | 3 | 37* | -2 | -17 | -22 | -6
Cc1cccnc1C(NC(=O)C1CCN(Cc2ccc3ccccc3n2)CC1)c1ccc(Cl)cc1 (stereo not drawn) | 1 | 31* | 1 | -7 | -24 | -8
S=C(Nc1ccc(Br)cc1)Nc1ccc2c(c1)OCCO2 | 3 | 31* | 1 | -15 | -11 | -1
O=C(CSc1nnc(-c2cccnc2)s1)Nc1ccnc2ccccc12 | 15 | 34* | 26* | 9 | -14 | -2
O=C1Nc2ccccc2C(=O)N2[C@H](c3ccc(F)cc3)[C@@H]3C(=O)N(Cc4ccccc4)C(=O)[C@@H]3[C@H]12 | 1 | 16 | 17 | -21 | 8 | 36*
Nc1c2c(nc3sc4c(c13)CCCCC4)CCCCC2 | 8 | 51* | 2 | 1 | -24 | -6
CCCCOc1ccc(C(O)(CCC)CCN2CCOCC2)cc1 (stereo not drawn) | 4 | 3 | -1 | 19 | -17 | -7
Cc1sc2ncnc(NCC(c3ccco3)N(C)C)c2c1C (stereo not drawn) | 0 | 38* | 14 | -7 | -18 | -4
CCN(CC)S(=O)(=O)c1ccc(Oc2ccccc2)c(N)c1 | 5 | -2 | -9 | 9 | 8 | -1
Cc1cc(C)c2[nH]c(C(=O)Nc3ccc(F)cc3Br)cc2c1 | 1 | -20 | -7 | 3 | 12 | -3
